Experimental data as given in PubChem BioAssay AID504848 (National Center for Advancing Translational Sciences (NCATS), 2011).
Out of some 2,300 compounds screened, about 1,400 (61%) were called active. Another 29% or so got no clear call; they are omitted. So high a share suggests a set chosen from earlier hits. The list shows a part of the results. Values without a mark were called inactive. Calls come from the whole dose curve; as a rule, active = well fitted inhibition curve with a large enough effect; inconclusive = small, poorly fitted or top-dose-only effect, or effect the other way; inactive = no such curve, though single readings can be large or run the other way.

Assay: Confirmation screen for delayed death inhibitors of the malarial parasite plastid, 96 hour incubation; note: nearly all actives have a fitted effect of over 60% in size
Settings: P. falciparum luciferase growth in erythrocytes; series mostly up to 28.7 µM; activity change, negative = inhibition: at the top concentration
How it was run: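 Two-generation (96 h, 37 C) exposure of P. falciparum carrying an integrated firefly luciferase reporter in erythrocytes, 0.1% parasitemia and 2% hematocrit final, Albumax-supplemented RPMI. Luminescence decrease measures growth inhibition.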
% is set by controls: 0 for no effect and ±100 for the full control effect; potency is the fitted concentration of half-maximal effect.

| SMILES | Potency | activity change, negative = inhibition |
| --- | --- | --- |
| O=C(Nc1ccc(S(=O)(=O)N2CCOCC2)cc1)c1ccc([N+](=O)[O-])o1 | 3.55 µM (active) | – |
| CCOC(=O)C1CCN(C(=O)C(=O)Nc2ccc3nc4n(c(=O)c3c2)CCCCC4)CC1 | 7.08 µM (active) | – |
| COc1cc2c(cc1OC)CN(C(=O)COc1ccccc1C#N)CC2 | – | -97.4% |
| COc1ccc(C(=O)/C=C/c2cccnc2)c(OC)c1 | 3.55 µM (active) | – |
| COc1ccc2cc3cc(C(=O)N(C)C4CCCCC4)oc3nc2c1 | 10 µM (active) | – |
| COC(=O)c1c(-n2c(C)cc(C=O)c2C)sc2c1CCCC2 | 12.6 µM (active) | – |
| CN(C)c1ccc(NC(=S)NC23CC4CC(CC(C4)C2)C3)cc1 | 1.58 µM (active) | – |
| CCCNC(=O)COC(=O)c1ccccc1C(=O)c1ccc(Cl)c([N+](=O)[O-])c1 | 10 µM (active) | – |
| Cc1oc(=O)c(NC(=O)c2ccc(Cl)cc2)cc1C(=O)c1ccccc1 | – | -6.13% |
| Cc1nnc(N2CCCC(C(=O)NCc3cccc(F)c3)C2)c2nn(-c3ccccc3)c(C)c12 (centres undefined) | 12.6 µM (active) | – |
| CCCN1C(=O)c2ccccc2NC1c1ccc(OC)cc1O (centres undefined) | 11.2 µM (active) | – |
| S=c1nc2c(n[nH]1)c1ccccc1n2CCc1ccccc1 | 12.6 µM (active) | – |
| CCOC(=O)c1cnc2c(C)c(Cl)ccc2c1NCCCN1CCOCC1 | 0.282 µM (active) | – |
| Cc1ccc(NC(=O)c2cc(S(=O)(=O)N3CCc4ccccc43)cn2C)cc1 | 11.2 µM (active) | – |
| OC(c1cc(C(F)(F)F)nc2c(C(F)(F)F)cccc12)C1CCCCN1 (centres undefined) | 0.0501 µM (active) | – |
| CC(C)(C)C(=O)/C(=C\c1cccc([N+](=O)[O-])c1)n1cncn1 | 10 µM (active) | – |
| CCc1ccc(C(=O)NNc2ccc(C)c(Cl)c2)cc1 | – | -10.3% |
| COC(=O)C(=C/C(C)=C/c1cccs1)C(=O)OC | 12.6 µM (active) | – |
| COc1ccccc1N1CCN(C(=O)c2noc(C(C)C)c2[N+](=O)[O-])CC1 | 8.91 µM (active) | – |
| CCn1cc(C(=O)O)c(=O)c2cc(F)c(N/N=C/c3ccccc3)cc21 | 10 µM (active) | – |
| O=C(Nc1ccccc1N1CCOCC1)c1ccc(F)c(S(=O)(=O)N2CCOCC2)c1 | 8.91 µM (active) | – |
| Cn1c(CCN2CCCCC2)nc2cc([N+](=O)[O-])ccc21 | – | -17.4% |
| CCCCCCC1C(C#N)=C(N)OC2=C1C(=O)CCC2 (centres undefined) | – | 13.7% |

| SMILES | Potency | activity change, negative = inhibition |
| --- | --- | --- |
| CCCNC(=O)C(Cc1ccc(F)cc1)NC(=O)c1ccccc1 (centres undefined) | 6.31 µM (active) | – |
| Cc1ccc(C(=O)NCCc2nnc3ccc(SCC(=O)NCc4ccc(F)cc4)nn23)cc1 | 7.94 µM (active) | – |
| CCOc1ccc(C(C)=O)cc1COc1ccc(-c2nnco2)cc1 | 11.2 µM (active) | – |
| CCOc1ccc(S(=O)(=O)N2CCN(C(=O)CCOc3ccccc3C)CC2)cc1 | 11.2 µM (active) | – |
| CCOC(=O)C1(CCc2ccccc2)CCN(Cc2ccccn2)CC1 | 2.51 µM (active) | – |
| Cc1cc(/C=C2/SC(=O)NC2=O)c(C)n1-c1ccc(N2CCOCC2)cc1 | 12.6 µM (active) | – |
| Cc1ccc(NC(=O)c2ccc(Nc3c([N+](=O)[O-])cc([N+](=O)[O-])cc3[N+](=O)[O-])cc2)cc1 | 2.24 µM (active) | – |
| Cc1ccc(C(=O)Nc2ccccc2SCC2CSc3nc4ccccc4c(=O)n32)cc1 (centres undefined) | 10 µM (active) | – |
| CCCC(=O)N1CCN(c2ccc(NC(=O)c3ccc([N+](=O)[O-])o3)cc2Cl)CC1 | 8.91 µM (active) | – |
| CCOc1ccccc1Nc1nnc(SC(C)C(=O)Nc2nc(-c3ccccc3)cs2)s1 (centres undefined) | 15.8 µM (active) | – |
| Cn1c(CCn2ccccc2=O)nc2cc(NC(=O)COc3ccccc3)ccc21 | 10 µM (active) | – |
| O=C1c2ccccc2C(=Nc2ccccc2)C1c1cccc(Br)c1 (centres undefined) | 3.98 µM (active) | – |
| O=C(NC1CCC1)C1CCC(=O)N(Cc2ccccc2F)C1 (centres undefined) | – | -10.3% |
| COc1ccc(S(=O)(=O)N/N=C(/C)c2ccco2)cc1 | – | -15.7% |
| CCC(C)NC(=O)c1cc(Cl)c(NC(=O)C2=C(C)OCCS2)cc1OC (centres undefined) | 10 µM (active) | – |
| COc1ccc(NC(=O)NC2CCCCCCC2)c(OC)c1 | 11.2 µM (active) | – |
| Cc1cc(C)c(NC(=O)c2cccc3c2C(=O)N(C2CCCCC2)C3)c(C)c1 | 7.94 µM (active) | – |
| COC(=O)[C@@]1(Cc2ccc(F)cc2)[C@@H]2[C@@H](CC(=O)[C@H]2CC(=O)C(=O)N(C)C)CN1C(=O)c1ccccc1 | 10 µM (active) | – |
| C[C@@H]1CCC2[C@@H](C)[C@@H](O)O[C@@H]3O[C@@]4(C)CC[C@@H]1[C@@]23OO4 (some centres undefined) | 0.0251 µM (active) | – |
| Cc1onc(-c2c(Cl)cccc2Cl)c1C(=O)NC1CCCCC1 | 11.2 µM (active) | – |
| CCCc1c(C)c2cccc(C)c2[nH]c1=O | – | -24% |
| CCc1ccc(NC(=O)CN(c2cc(C)cc(C)c2)S(=O)(=O)c2c(C)[nH]c(=O)[nH]c2=O)cc1 | 12.6 µM (active) | – |
| Cn1c2ccccc2c(=O)c2ccc(C#Cc3ccc(N)cc3)cc21 | 11.2 µM (active) | – |

| SMILES | Potency | activity change, negative = inhibition |
| --- | --- | --- |
| Cc1ccc(-c2csc(SCC(=O)c3c(N)n(C4CC4)c(=O)[nH]c3=O)n2)cc1 | – | -17.4% |
| CC(C)C(=O)NC(=S)Nc1ccc(S(=O)(=O)NC2CCCCC2)cc1 | – | -50.8% |
| Cc1nc(-c2ccccn2)sc1C(=O)Nc1ccc(Cl)c(Cl)c1 | – | -23% |
| CC(C)(CNC(=O)/C=C/c1ccc(F)cc1)CNC(=O)/C=C/c1ccc(F)cc1 | 8.91 µM (active) | – |
| O=C(NC12CC3CC(CC(C3)C1)C2)c1ccc([N+](=O)[O-])o1 | 2.24 µM (active) | – |
| COc1ccc(Cl)cc1NC(=O)C(=O)NCc1ccncc1 | – | -9.49% |
| Cc1oc(/C=N/NS(=O)(=O)c2ccccc2)cc1Br | – | -5.08% |
| CCOC(=O)C1(Cc2cccc(Cl)c2)CCCN(C(=O)C(C)(C)C)C1 (centres undefined) | 15.8 µM (active) | – |
| CN(CCCNC(=O)c1ccc(CS(=O)c2ccc(Br)cc2)o1)Cc1ccccc1 (centres undefined) | 1.78 µM (active) | – |
| Cn1c(/C=C/c2ccc(Cl)cc2)c([N+](=O)[O-])c(=O)n(C)c1=O | 6.31 µM (active) | – |
| Cc1c(-c2ccccc2)nc2ccccc2c1C(=O)Nc1ccncc1 | 0.178 µM (active) | – |
| CC1CN(C(=O)N2c3ccccc3Sc3ccccc32)CC(C)O1 (centres undefined) | 10 µM (active) | – |
| COc1ccc(NS(=O)(=O)c2ccc(N3CCOCC3)c(NC(=O)c3ccc(OC)cc3)c2)cc1 | 11.2 µM (active) | – |
| O=C(CN1CCCCC1)N/N=C/c1ccc(Cl)cc1 | – | 6.26% |
| COc1ccccc1N(Cc1ccccc1)S(=O)(=O)c1cccc(C(=O)Nc2ccccn2)c1 | 7.08 µM (active) | – |
| CCOc1ccc2c(c1)C(N(CCN1CCOCC1)C(=O)Nc1ccccc1)CC(C)(C)O2 (centres undefined) | 10 µM (active) | – |
| O=C(CCl)Nc1cccc2ncccc12 | 3.55 µM (active) | – |
| C#CCn1c(S(=O)(=O)Cc2ccc(C)cc2)nc(-c2ccccc2)c1-c1ccccc1 | 12.6 µM (active) | – |
| O=C(CCN1C(=O)/C(=C/c2ccccc2Cl)SC1=S)N1CCOCC1 | 10 µM (active) | – |
| OCCNC(=S)Nc1ccc(Cl)c(Cl)c1 | 2.24 µM (active) | – |
| CSc1cccc(CN2CCC(Oc3cccc(C(=O)N4CCCC4)c3)CC2)c1 | 12.6 µM (active) | – |
| CCN(CC)CCOC(=O)c1ccc(NC(=O)C(C)NC(=O)C23CC4CC(CC(C4)C2)C3)cc1 (centres undefined) | 12.6 µM (active) | – |
| CCCCNC(=O)c1onc(CSc2cccc3ccccc23)c1C(=O)O | – | 9.71% |

| SMILES | Potency | activity change, negative = inhibition |
| --- | --- | --- |
| CN(CCOc1ccccc1)C(=O)C1CCC(=O)N(CCN2CCOCC2)C1 (centres undefined) | – | 4.57% |
| CCN(CC)CCNC(=O)c1ccc(NC(=O)c2ccccc2-c2ccc(C(F)(F)F)cc2)cc1 | 11.2 µM (active) | – |
| Cc1[nH]c2ccccc2c1/C=N/NC(=O)CNC(=O)Cc1ccccc1 | – | -7.72% |
| COc1ccc(NC(=O)N2CCCc3cc(C)ccc32)c(OC)c1 | 12.6 µM (active) | – |
| CCOc1ccc(C2C3=C(Nc4nc(N)[nH]c(=O)c42)c2ccccc2C3=O)cc1 (centres undefined) | 10 µM (active) | – |
| OC1C2(Cc3ccccc3)CN3CCN(C2)CC1(Cc1ccccc1)C3 (centres undefined) | 2 µM (active) | – |
| CC1CCCN(Cc2c(O)ccc3c(=O)c(-c4nc5ccccc5s4)c(N)oc23)C1 (centres undefined) | 0.316 µM (active) | – |
| CN(CC(=O)Nc1ccc(F)c(Cl)c1)S(=O)(=O)c1ccc2c(c1)n(C)c(=O)c(=O)n2C | 10 µM (active) | – |
| O=C(c1cc(COc2cccc(C(F)(F)F)c2)on1)N1CCC(Oc2cccnc2)CC1 | 14.1 µM (active) | – |
| O=C(c1cc(COc2ccc(F)cc2Cl)on1)N1CCN(C2CCCCC2)C(=O)C1 | 11.2 µM (active) | – |
| Cc1cccc(N(Cc2ccccc2)C(=O)CN2C(=O)NC3(CCCCC3C)C2=O)c1 (centres undefined) | 11.2 µM (active) | – |
| CN(Cc1ccccc1Cl)C(=O)C1CCC(=O)N(CCc2cccc(F)c2)C1 (centres undefined) | 7.94 µM (active) | – |
| Cc1ccc(NC(=O)COc2ccccc2C#N)cc1S(=O)(=O)N1CCCCCC1 | 12.6 µM (active) | – |
| COc1ccc2c(c1OC)C(=O)N1N=C(c3ccccc3)CC21 (centres undefined) | 2.24 µM (active) | – |
| CC(NC(=O)c1cc2sccc2n1C)c1ccc2c(c1)OCCO2 (centres undefined) | – | -11.1% |
| Cc1nnnn1/C(=C\c1ccccc1)C(=O)OCC(=O)N1CC2(C)CC1CC(C)(C)C2 (centres undefined) | 10 µM (active) | – |
| COc1ccc(CCNC(=O)C(=O)NCC2OCCN2S(=O)(=O)c2ccc3c(c2)OCCO3)cc1OC (centres undefined) | 11.2 µM (active) | – |
| Cc1cccc(C)c1OCc1cc(C(=O)N(C)Cc2nc3ccccc3[nH]2)no1 | 14.1 µM (active) | – |
| COC(=O)c1c(NC(=O)c2cccc(N3C(=O)CCC3=O)c2)sc2c1CCN(C(C)=O)C2 | 11.2 µM (active) | – |
| Cc1[nH]c2ccccc2c(=O)c1C(=O)/C=C/c1ccccc1 | 3.55 µM (active) | – |
